Measured values as given in PubChem BioAssay (NCI).
The panel holds about 83,000 compounds, 20% with a hit somewhere; the sample as a whole holds those more often.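 Treatment: one concentration, 48 hours, 96-well format. Scoring: percent growth, with anything below 10 considered active.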 Values without a mark were called inactive. Active and inactive are the calls of the source.

Assays:
Test in all cases: NCI-60 one-dose screen, 48 h (100 = growth as untreated, 0 = no growth, -100 = all killed)
Conditions in all cases: 10 µM unless noted
DU-145 prostate = system: DU-145 prostate
K-562 leukemia = system: K-562 leukemia
MALME-3M melanoma = system: MALME-3M melanoma
MDA-MB-231 breast = system: MDA-MB-231 breast
RXF 393 renal = system: RXF 393 renal
SF-268 CNS = system: SF-268 CNS
SF-295 CNS = system: SF-295 CNS
SF-539 CNS = system: SF-539 CNS
UACC-257 melanoma = system: UACC-257 melanoma
M14 melanoma = system: M14 melanoma
HCT-15 colon = system: HCT-15 colon
HT29 colon = system: HT29 colon
SNB-75 CNS = system: SNB-75 CNS
SNB-19 CNS = system: SNB-19 CNS
U251 CNS = system: U251 CNS
PC-3 prostate = system: PC-3 prostate
SK-MEL-5 melanoma = system: SK-MEL-5 melanoma
UACC-62 melanoma = system: UACC-62 melanoma
LOX IMVI melanoma = system: LOX IMVI melanoma
SK-MEL-28 melanoma = system: SK-MEL-28 melanoma

| Structure (SMILES) | growth (DU-145 prostate) | growth (K-562 leukemia) | growth (MALME-3M melanoma) | growth (MDA-MB-231 breast) | growth (RXF 393 renal) | growth (SF-268 CNS) | growth (SF-295 CNS) | growth (SF-539 CNS) | growth (UACC-257 melanoma) | growth (M14 melanoma) | growth (HCT-15 colon) | growth (HT29 colon) | growth (SNB-75 CNS) | growth (SNB-19 CNS) | growth (U251 CNS) | growth (PC-3 prostate) | growth (SK-MEL-5 melanoma) | growth (UACC-62 melanoma) | growth (LOX IMVI melanoma) | growth (SK-MEL-28 melanoma) |
| --- | --- | --- | --- | --- | --- | --- | --- | --- | --- | --- | --- | --- | --- | --- | --- | --- | --- | --- | --- | --- |
| COc1ccc(OC)c2c1[nH]c(=O)c1c3ncccc3cn21 | 26.3% | 32% | 60.2% | 41.4% | 12.7% | 34.2% | -3.56% (active) | 37.2% | 37.4% | 39.7% | 22.8% | -9.43% (active) | 59.7% | 30.3% | 22.5% | 33.6% | 33.3% | 23.4% | 8.59% (active) | 64.3% |
| COC(=O)[C@]12CC[C@@H](C)[C@H](C)[C@@H]1C1=CC[C@@H]3[C@@]4(C)C(C=O)=C[C@@](C)(COS(C)(=O)=O)C4[C@H](O)C[C@@]3(C)[C@]1(C)CC2 (stereo not given in full) | -93.6% (active) | 1.48% (active) | -78.6% (active) | -74.9% (active) | -96.4% (active) | -74.4% (active) | -87.3% (active) | -89.6% (active) | -82.2% (active) | -59.9% (active) | -70.3% (active) | -85.2% (active) | -92.1% (active) | -67.7% (active) | -96.2% (active) | -36% (active) | -91.6% (active) | -38.4% (active) | -97.3% (active) | -57.7% (active) |
| C=C1C(=O)O[C@H]2[C@H]1CC/C(CNC(=O)/C=C/c1ccc(Cl)cc1Cl)=C\CC[C@@]1(C)O[C@@H]21 | -80.7% (active) | -31.2% (active) | -89.8% (active) | -42.1% (active) | -84.6% (active) | -69.7% (active) | 39.2% | -72.4% (active) | -51.7% (active) | -57.5% (active) | -64% (active) | -58.4% (active) | 21.3% | 37.4% | 8.28% (active) | -26.4% (active) | 3.01% (active) | -65.2% (active) | -97.2% (active) | -68.2% (active) |
| NS(=O)(=O)c1cnccc1Sc1ccncc1S(N)(=O)=O | 102% | 76.3% | 91.1% | 111% | 108% | 107% | 130% | 93% | 111% | 100% | 102% | 113% | 96.6% | 105% | 107% | 94.9% | 105% | 99.4% | 101% | 117% |
| Fc1cnc(NC2CC2)nc1-c1cnc2ccc(N3CCOCC3)cn12 | 7.39% (active) | 10.9% | -33.7% (active) | 2.98% (active) | -47.1% (active) | 0.958% (active) | 3.46% (active) | -35% (active) | -7.35% (active) | -26% (active) | 1.15% (active) | 0.985% (active) | -42.9% (active) | 11.5% | 8.28% (active) | 5.58% (active) | -53.1% (active) | -80.6% (active) | 4.17% (active) | -4.09% (active) |
| N=C(N)c1ccc(-c2ccc(-c3cncc4ccccc34)s2)s1 | -90% (active) | -59.4% (active) | -59.1% (active) | -72.3% (active) | -74.9% (active) | -71.5% (active) | -81.3% (active) | -77.6% (active) | 123% | -76.8% (active) | -74.2% (active) | -77.1% (active) | -95.9% (active) | -54.8% (active) | -92.5% (active) | -80.8% (active) | -89.5% (active) | -64.5% (active) | -78.1% (active) | -69.7% (active) |
| O=C(c1ccccc1)N1N=C(c2ccccc2)CC1c1nnc2n(Cc3ccccc3)c(=O)c3c4c(sc3n12)CCCC4 (stereo not given) | 116% | 116% | 85.2% | 111% | 104% | 99.3% | 138% | 92.1% | 112% | 111% | 102% | 101% | 108% | 101% | 98.3% | 97.9% | 109% | 112% | 91.8% | 106% |
| Cn1c(-c2c(N)n(Cc3ccc(C(F)(F)F)cc3)c3nc(C#N)c(C#N)nc23)nc2ccccc21 | -4.79% (active) | -30.7% (active) | -23.9% (active) | -13.2% (active) | 4.46% (active) | 43.3% | -27.5% (active) | 8.23% (active) | 6.78% (active) | 16.2% | 12.5% | 9.72% (active) | 15.1% | 21.3% | 5.09% (active) | -26.6% (active) | -10.4% (active) | 18.6% | 2.4% (active) | 28.8% |
| CCOc1c(C#N)nnc2c(C#N)c(NC(=O)c3ccccc3)nn12 | 109% | 98.6% | 103% | 100% | 110% | 98.8% | 104% | 95.3% | 97% | 99.1% | 106% | 106% | 79.8% | 100% | 95.6% | 100% | 99.4% | 101% | 95.5% | 104% |
| O=C(Nc1cccc(C(F)(F)F)c1)Nc1cccc(C(F)(F)F)c1 | 25% | 11.5% | -17.1% (active) | -34.8% (active) | 22.7% | 22.7% | 4.86% (active) | 19.5% | -32.9% (active) | 13% | 10.7% | 3.56% (active) | 11.1% | 10.7% | -15.3% (active) | 6.31% (active) | -72.5% (active) | 10.6% | 8.64% (active) | 26.8% |
| COc1cc(/C=N/n2c(CN3CCOCC3)nc3ccccc3c2=O)cc(OC)c1OC | 115% | 97.2% | 106% | 102% | 117% | 98.1% | 98.6% | 97.9% | 97% | 102% | 106% | 103% | 94.4% | 95.7% | 98.7% | 101% | 101% | 97.6% | 100% | 99.3% |
| O=C(CSc1nnc(-c2ccc(NC(=O)c3cccnc3)cc2)o1)Nc1cccc(Br)c1 | 102% | 66.3% | 93.1% | 93% | 111% | 102% | 87.2% | 70.6% | 102% | 101% | 90.6% | 107% | 72.1% | 62.9% | 68.7% | 82.8% | 92.9% | 104% | 93.6% | 110% |
| CCn1c(C)nc2cc(C(N)=O)ccc21 | 110% | 102% | 96.4% | 113% | 93.4% | 104% | 238% | 96.4% | 87.9% | 95.5% | 92.8% | 98.7% | 90.2% | 104% | 95.4% | 101% | 112% | 89.2% | 91.6% | 113% |
| Clc1ccc(-c2c3ccc(=[N+]4CCCCC4)cc-3oc3cc(N4CCCCC4)ccc23)cc1 | -91.7% (active) | -34.1% (active) | -76.4% (active) | -81.7% (active) | -91.2% (active) | -89.6% (active) | -72.6% (active) | -93.4% (active) | -78.5% (active) | -92.7% (active) | -77.1% (active) | -82.3% (active) | -70.1% (active) | -90% (active) | -79.6% (active) | -71.2% (active) | -95.4% (active) | -87.1% (active) | -70.2% (active) | -91.4% (active) |
| CCN(CC)CCN1C(=O)c2c(c(C)c3c(oc4cc(O)ccc43)c2C)C1=O | -89.2% (active) | -58.5% (active) | 84.2% | -68.7% (active) | 79.4% | 74.5% | 103% | 90.8% | 97.7% | -79.3% (active) | -58.9% (active) | -37.2% (active) | 90.3% | 9.88% (active) | -87.9% (active) | -75.1% (active) | 79% | 86.2% | 94% | 63.1% |
| CNS(=O)(=O)c1n[nH]nc1-c1cc(C(C)(C)C)c(O)c(C(C)(C)C)c1 | 110% | 98.7% | 88.3% | 103% | 114% | 99.3% | 92.4% | 99.4% | 84.7% | 95.9% | 95.3% | 108% | 80.5% | 107% | 95.5% | 97.2% | 94.2% | 100% | 101% | 105% |
